# A selection: hits, their analogues and other compounds. The true share with any hit is near 12%.
# Shiga inhibitor: A qHTS for Small Molecule Inhibitors of Shiga Toxin; inhibition, % at 38.7 µM; AID 2315, 2010; Vero cells, Shiga toxin protein synthesis inhibition reporter; 9.2% of 290,000 active; in the data active = inhibition mostly above about 28%, no sharp cut-off; inactive = mostly below about 43%; note: 0% is about no effect
# Cycloheximide cs: Cycloheximide Counterscreen for Small Molecule Inhibitors of Shiga Toxin. max response, %. cell reporter, cycloheximide protein synthesis inhibition counterscreen. 12% of 300,000 active. AID 2314, 2010; in the data active = max response mostly above about 13%, no sharp cut-off; inactive = mostly below about 14%; note: read at 38.3 µM for the half of the compounds with a filed dose; 0% is about no effect
# LASV entry inh: qHTS for Inhibitors of binding or entry into cells for Lassa Virus; 1.2% of 300,000 active; Potency, µM (doses to about 37.9 µM), for the others: at the top dose activity change, negative = inhibition, most hits filed as inhibitors; AID 540256, 2011; Lassa virus pseudotype entry inhibition, cell reporter; calls by dose curve; tested in HEK293 cells; note: potency is the fitted concentration of half-maximal effect; % is set by controls: 0 for no effect and ±100 for the full control effect; nearly all actives have a fitted effect of over 50% in size
# MARV entry inh: qHTS for inhibitors of binding or entry into cells for Marburg Virus | 1.8% of 300,000 active | Marburg virus pseudotyped entry inhibition, cell reporter | Potency, µM (highest dose often 37.8 µM), inactives show top-dose activity change, negative = inhibition, hits mostly inhibitors | AID 540276, 2011; calls by dose curve; tested in HEK293 cells; note: potency is the fitted concentration of half-maximal effect; % is set by controls: 0 for no effect and ±100 for the full control effect
# Numbers without * were called inactive; u = inconclusive; x = no result shown; [ ] = remark or other dose.
SMILES,Shiga inhibitor,Cycloheximide cs,LASV entry inh,MARV entry inh
CC1CCN(C(=O)CSc2c3c(nc4ccc(Cl)cc24)CCCC3)CC1,x,x,1%[46.1 µM],22%[46.1 µM]
C/C(=N\NC1=NCCN1)c1ccc(N)c([N+](=O)[O-])c1,6,12*,u,u
CCC(C)(C)NC(=O)Cn1c(=O)ccc2cc(S(=O)(=O)N3CCC(C)CC3)ccc21,x,x,16%[46.1 µM],x
Nc1c(S(=O)(=O)O)cc(Nc2ccc(Cl)cc2)c2c1C(=O)c1ccccc1C2=O,-17,-9,x,x
COc1ccccc1/C=C/C(=O)NC(=S)Nc1ccccn1,105*,45*,x,x
O=C(O)/C=C/C(=O)NCCc1ccccc1,11,-4,4%[46.1 µM],5%[46.1 µM]
CN(C(=O)c1ccco1)c1nc2c(s1)CCCC2,42*,31*,6.3µM*,u
Cc1ccc(NC(=O)c2ccc(NC(=O)c3ccccc3)cc2)cc1C,56*,46*,u,u
O=C(CN1CCN(c2ccccc2F)CC1)Nc1ccc2c(c1)CCC2,-5,-1,8%[46.1 µM],u
COc1ccc(Cl)cc1NS(=O)(=O)c1cc(Br)cc2c1N(C(=O)C1CC1)CC2,x,x,2%[46.1 µM],22%[46.1 µM]
Cn1ccc2c(-c3ccc(F)cc3)cc3c(c21)C1CCC3O1 (centres undefined),x,x,1%[46.1 µM],x
Cc1cccc(CN2CCc3c(OCC(=O)N4CCCc5ccccc54)cccc3C2=O)c1,28,14*,4.5µM*,u
COC(=O)c1ccc2c(c1)N(C)S(=O)(=O)c1cnc(SCC(=O)C(C)(C)C)nc1-2,-3,1,u,8%[46.1 µM]
O=C(c1cc(COc2cccc(C(F)(F)F)c2)on1)N1C[C@@H]2CCC[C@H]1C2,77*,34*,-22%,8%
COc1ccc(NC(=O)NCCc2cccc(Cl)c2)cc1OC,39,34*,0%,4%
N#C/C(=C/c1ccc(C(=O)O)cc1)C(=O)Nc1ccccc1,-15,7,15%,u
Cc1noc(C(=O)Nc2ccc3c(c2)OCO3)c1Cl,79*,37*,x,x
Cc1cc(C)nc(SCC(=O)Nc2ccc3c(c2)OCO3)n1,8,8,14%[46.1 µM],-2%[46.1 µM]
Cc1ncsc1CCC(=O)N1CCCC(Nc2ccc(C(C)C)cc2)C1 (centres undefined),7,-1,-16%,u
CCN(CC)c1ccc(C2C(C(=O)Nc3ccccn3)=C(C)NC3=C2C(=O)CC(C)(C)C3)cc1 (centres undefined),-23,-9,11%,14%
COc1ccc(Nc2nc(NCc3ccco3)nc(N/N=C/c3ccc(O)cc3)n2)cc1,70*,16*,-3%,u
Cc1ccc(OCC(=O)N2CCc3ccccc3C2)c(C)c1,33,11*,-16%,-2%
Cc1csc(NC(=O)C2=NN(c3ccccc3)C(=O)CC2)n1,9,-1,1%,3%[46.1 µM]
Cc1ccc(OC(C)C(=O)Nc2ccncc2)cc1C (centres undefined),x,-1,x,x
CC(C)[C@@H]1CC[C@H](C)C[C@H]1OP(N)(=O)c1ccccc1 (some centres undefined),x,x,x,-2%
SMILES,Shiga inhibitor,Cycloheximide cs,LASV entry inh,MARV entry inh
O=C(/C=C/c1cccs1)Nc1ccc([N+](=O)[O-])cc1,30*,48*,3%,-11%
COc1ccccc1NC(=O)CC1S/C(=N/N=C(\C)C2CCCCC2)NC1=O (centres undefined),-27,2,x,x
CCN1CCN(c2cc(N3CCCC3)c(F)cc2[N+](=O)[O-])CC1,-12,-3,u,21µM*
CCc1nonc1NC(=O)c1oc2ccc(Br)cc2c1C,8,-8,1%[46.1 µM],6%[46.1 µM]
CCOc1ccc(S(=O)(=O)NCCc2csc3nc(-c4cccc(C)c4)nn23)cc1,x,x,-1%[46.1 µM],x
N#Cc1ccccc1S(=O)(=O)N1CCCC(c2nc3c(nnn3Cc3cccc(Cl)c3)c(=O)[nH]2)C1 (centres undefined),x,x,-16%[46.1 µM],-11%[46.1 µM]
COCC(=O)Nc1nnc(COc2ccc(Cl)cc2)s1,73*,20*,-9%,15%
O=C(Nc1ccccc1Cl)O/N=C/c1ccc(F)cc1,x,x,18%,7%
O=c1ccc2cc(S(=O)(=O)NCc3ccc(Cl)cc3)ccc2[nH]1,x,x,21%[46.1 µM],x
CC(=O)c1c(C)[nH]c(C(=O)Nc2cc(F)ccc2C)c1C,-1,10,0%,1%[46.1 µM]
COc1ccc(Nc2cccc(Cl)c2)c(C(=O)O)c1,70,13,u,u
CCCCN(CCCC)c1ncnc2c1cnn2-c1cccc(C)c1,x,x,3%[46.1 µM],x
Clc1ccccc1/C=C/c1ccnc2ccccc12,63*,46*,x,x
COc1ccc(NC(=O)CN2CCN(c3ccccc3)CC2)cc1,-16,-5,u,u
Cc1nc(NC(=O)/C=C/c2ccco2)sc1C,144*,57*,1%,-20%
Cc1ccccc1Cn1cc(NS(=O)(=O)c2cn(C)nc2C)cn1,-31,-2,x,x
Clc1cccc(OCc2nc(-c3ccncc3)n[nH]2)c1,7,5,-4%,u
CCN1/C(=C\C=C(C(C)=O)C(C)=O)Sc2ccccc21,16,19*,-20%[46.1 µM],-2%[46.1 µM]
COc1ccccc1C(=O)Nc1cccc(NC(=O)c2ccccc2C)c1,6,3,-30%[46.1 µM],u
CN(C)Cc1nc2ccccc2c(=O)n1Cc1nc(-c2cc3ccccc3o2)cs1,-4,-3,-2%,11µM*
O=C(CCC1CCCCC1)NCc1ccncc1,-1,-3,8%,u
CCOC(=O)c1c(NC(=O)C(C)Sc2cn(CCNC(=O)c3ccc(OC)cc3)c3ccccc23)sc2c1CCC2 (centres undefined),x,x,-5%[46.1 µM],u
COc1ccccc1Nc1nc(-c2sc(N)nc2C)cs1,12,14*,x,x
Oc1c(C=Nc2ccccc2Cl)[nH]c2ccccc12,77*,47*,u,u
Cc1ccc2c(c1)[C@@H]1CN(C)CC[C@@H]1N2S(=O)(=O)c1ccc([N+](=O)[O-])cc1,24,3,-25%,u
SMILES,Shiga inhibitor,Cycloheximide cs,LASV entry inh,MARV entry inh
O=C(Cn1c(=O)n(-c2ccccc2Cl)c(=O)c2sc3ccccc3c21)N1CCCC1,x,x,3%[46.1 µM],-5%[46.1 µM]
CC1CCC(N2CCNCC2)CC1 (centres undefined),-5,-1,x,x
Cc1cc(SCC#N)n2nc(C)c(-c3ccccc3)c2n1,4,23,-18%,-15%
Cc1ccc(C2C3=C(NCCN=C3c3ccccc3)C(=O)N2c2ccccc2)cc1 (centres undefined),-3,-6,u,10µM*
COc1cccc(C=Nc2ccccc2C(=O)Nc2nccs2)c1OC,-6,6,10%,-3%
COc1ccc(N2CCN(C3CCCN(C(=O)CCN4CCCCO4)C3)CC2)cc1 (centres undefined),-4,-2,x,x
O=C(NCCc1ccc(Cl)cc1)c1cccn1-c1nnc(N2CCCC2)s1,x,x,4%[46.1 µM],x
CC1CN(S(=O)(=O)c2ccc(NC(=O)c3cc(-c4ccccc4O)n[nH]3)cc2)CC(C)O1 (centres undefined),-5,-1,21µM*,12µM*
CC(C)CCN(C(=O)Nc1ccc(Cl)cc1)C1CCN(C(C)C)CC1,-13,18,u,u
Cn1nnc2c(NCc3ccco3)nccc21,1,-2,9%,1%
